Compounds without any hit were thinned out: in the full panel of roughly 83,000, 20% have a hit.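 48-hour exposure, single concentration, 96-well plates; percent growth endpoint where 0 means no net growth. Active: below 10.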 Values without a mark were called inactive. The source made the active and inactive calls.
Assays:
Experiment in all cases: NCI-60 one-dose screen, 48 h (100 = growth as untreated, 0 = no growth, -100 = all killed)
Details in all cases: 10 µM
NCI-H23 lung = test system: NCI-H23 lung
NCI-H226 lung = test system: NCI-H226 lung
NCI-H322M lung = test system: NCI-H322M lung
HOP-62 NSCLC = test system: HOP-62 NSCLC
NCI-H460 lung = test system: NCI-H460 lung
HOP-92 NSCLC = test system: HOP-92 NSCLC
NCI-H522 lung = test system: NCI-H522 lung
A549/ATCC NSCLC = test system: A549/ATCC NSCLC
786-0 renal = test system: 786-0 renal
COLO 205 colon = test system: COLO 205 colon
DU-145 prostate = test system: DU-145 prostate
K-562 leukemia = test system: K-562 leukemia
MALME-3M melanoma = test system: MALME-3M melanoma
MDA-MB-231 breast = test system: MDA-MB-231 breast
SF-268 CNS = test system: SF-268 CNS
SF-295 CNS = test system: SF-295 CNS
SF-539 CNS = test system: SF-539 CNS
UACC-257 melanoma = test system: UACC-257 melanoma
M14 melanoma = test system: M14 melanoma

Structure (SMILES) | growth (NCI-H23 lung) | growth (NCI-H226 lung) | growth (NCI-H322M lung) | growth (HOP-62 NSCLC) | growth (NCI-H460 lung) | growth (HOP-92 NSCLC) | growth (NCI-H522 lung) | growth (A549/ATCC NSCLC) | growth (786-0 renal) | growth (COLO 205 colon) | growth (DU-145 prostate) | growth (K-562 leukemia) | growth (MALME-3M melanoma) | growth (MDA-MB-231 breast) | growth (SF-268 CNS) | growth (SF-295 CNS) | growth (SF-539 CNS) | growth (UACC-257 melanoma) | growth (M14 melanoma)
COc1cc(/C=C/C(=O)c2ccc(F)cc2)ccc1Oc1nc(Nc2ccc(F)cc2)nc(N(C)C)n1 | 66.8% | 53.7% | 79.1% | 93.5% | 69.6% | 65.6% | 62.3% | 74.1% | 71% | 118% | 78.4% | 25.7% | 84.4% | 59.4% | 54.8% | 53.1% | 77.5% | 47.7% | 68.6%
CC(=O)c1cc(C(=O)c2ccc3c(c2)NC(=O)CO3)n2ccc3ccccc3c12 | 58.3% | 62.3% | 87.8% | 74.1% | 63.8% | 97.7% | 71.6% | 29.8% | 51.7% | 91.9% | 84.1% | 84.1% | -5.58% (active) | 29.9% | 79% | 98.9% | 31.9% | 86.1% | 65.1%
O=C(CSc1nnc(-c2c[nH]c3ccccc23)n1-c1ccccc1)c1ccc(Cl)cc1 | 40.8% | 17.6% | 58.7% | 47.1% | 60.1% | 65% | 67% | 37.5% | 44.9% | 42.6% | 88.4% | 69% | 64% | 51.7% | 69.4% | 55% | 49.5% | 72.3% | 80.6%
COc1ccc(-c2nc(-c3ccccc3)c(-c3ccccc3)n2-c2ccc(S(=O)(=O)Nc3ncccn3)cc2)cc1OC | 94.8% | 75.1% | 77.4% | 76.9% | 95.6% | 56.6% | 89% | 87.6% | 64.6% | 133% | 89% | 76.8% | 106% | 62.2% | 82.9% | 46.5% | 67.2% | 113% | 93.9%
COc1ccc(NC(=O)Cn2c(/C=C/c3ccc(N(C)C)cc3)nc3ccccc3c2=O)cc1 | 49.8% | -15.2% (active) | 46.4% | 39.3% | 19.5% | -2.51% (active) | 44.1% | 15.2% | 7.97% (active) | 47% | 6.75% (active) | 58.8% | 7.28% (active) | 18.8% | 73% | 49.5% | -60.2% (active) | 67.7% | 81%
COc1cc(/C=C/C(=O)c2ccc(C(F)(F)F)cc2)ccc1Oc1nc(Nc2ccc(F)cc2)nc(N(C)C)n1 | 64.6% | 71.7% | 82.8% | 102% | 82.7% | 81.5% | 76.7% | 78.7% | 71.8% | 134% | 82.9% | 48.2% | 87.7% | 85.6% | 65.5% | 64.1% | 93.8% | 75.1% | 72.8%
Cc1ccc(-c2nc(Nc3ccc(S(N)(=O)=O)cc3)c3ccccc3n2)cc1 | 71.2% | 73.5% | 53.2% | 66.7% | 22.4% | 36.4% | 77.3% | 51.7% | 14.2% | 82.9% | 56.6% | 6.36% (active) | 98.8% | 22.6% | 52.1% | 24.2% | 37% | 93.9% | 22.9%
OCCNc1oc(-c2ccccc2)nc1[P+](c1ccccc1)(c1ccccc1)c1ccccc1 | 8.3% (active) | 1.88% (active) | 55.3% | 24.2% | 5.2% (active) | -22.6% (active) | 2.33% (active) | 45.8% | 21.2% | -52.8% (active) | 16.6% | 11.2% | -26.1% (active) | -5.38% (active) | 5.6% (active) | 20.7% | 16.7% | -9.09% (active) | 11%
CCOC(=O)C1=C(N)N(c2ccc(C)cc2)C2=C(C(=O)CC(C)(C)C2)C1c1ccccc1OC (centres undefined) | 109% | 99.7% | 93.4% | 106% | 111% | 117% | 97.6% | 107% | 99.6% | 134% | 107% | 98.4% | 93.4% | 95.5% | 100% | 91% | 101% | 104% | 112%
Cc1ccc(/C(CSc2nnc(-c3c[nH]c4ccccc34)n2-c2ccccc2)=N/O)cc1 | 53.3% | -41.1% (active) | -42.4% (active) | -56.6% (active) | 1.99% (active) | -5.5% (active) | 23.8% | 18.4% | 2.17% (active) | 12.4% | -60.2% (active) | 1.59% (active) | 16.7% | -82.1% (active) | -60.1% (active) | -49.9% (active) | 10.1% | 35.7% | -64.4% (active)
CN(C)c1ccc(/C=C/c2nc3ccccc3c(=O)n2CC(=O)Nc2ccccc2)cc1 | 58.8% | -6.92% (active) | 48.6% | 37.3% | 16.8% | 15.3% | 48.7% | 33.6% | 20.1% | 69.6% | 42.1% | 55.6% | 15.7% | 33.4% | 57.3% | 35.5% | -26.8% (active) | 60.4% | 81.4%
CC1CC(c2ccc(N(C)C)cc2)=NN1c1nc(O)c(C2=c3cc(Br)ccc3=NC2=O)s1 (centres undefined) | 1.13% (active) | 77.8% | 112% | 92.7% | 63.8% | 83.8% | 70.2% | 72.6% | 94% | 99.7% | 93.7% | 61.9% | 99.4% | 99.8% | 91.7% | 68.9% | 92.3% | 91.2% | 84.8%
CC1(C)[C@@H](NCO)CC[C@]2(C)[C@H]3C(=O)C=C4[C@@H]5C[C@](C)(CO)CC[C@]5(C)CC[C@@]4(C)[C@]3(C)CC[C@@H]12 | 66.5% | 68% | 63.1% | 85.2% | 0.687% (active) | 52% | 72.7% | 60% | 42.8% | 24.6% | 79.4% | 8.51% (active) | 49% | 44.2% | 68.8% | 2.19% (active) | 45.4% | 33.4% | 25.5%
CC1(c2ccccc2)NC(=O)N(CC(=O)Nc2ccc(C(=O)/C=C/c3ccc(Br)cc3)cc2)C1=O (centres undefined) | 64.4% | 43.4% | 78.1% | 61.9% | 59.5% | 25.1% | 64.3% | 38.9% | 12.8% | 64.1% | 59.8% | 14.5% | 72.9% | 54.3% | 30.9% | 37% | 39.9% | 48.4% | 23.3%
COc1ccccc1C(=O)NNC(=O)CSc1nc2c(c(=O)[nH]1)CCCC2 | 91.4% | 83.6% | 103% | 93.5% | 111% | 86.2% | 104% | 106% | 115% | 113% | 104% | 100% | 95.6% | 86.3% | 101% | 99.2% | 101% | 107% | 101%
Clc1cccc(N/N=C/c2c[nH]c3ccccc23)n1 | 57.3% | 50.7% | 65.9% | 46.9% | 28.9% | -10.8% (active) | 16.1% | 56.4% | 13.7% | 37.2% | 48.7% | 13.8% | 50.6% | -0.126% (active) | 19.9% | 49.5% | 6.26% (active) | 68% | 43.6%

Source: PubChem BioAssay (NCI)
